About 11,000 (3.8%) of roughly 290,000 compounds were called active. This is one part of a sample in which actives are shown more often than they occur.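 How the source made its calls: active means mean replicate inhibition above about 79%, with every replicate also reaching it (limit read from the data); inconclusive means only one of the two criteria met; inactive means mean below limit and not every replicate reaching it.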
What follows are compounds tested against FAD-linked sulfhydryl oxidase ALR (Homo sapiens) (UniProt P55789) (assay: inhibitors of human ALR sulfhydryl oxidase, primary screen, biochemical, H2O2 detection, HRP-luminol luminescence, single point (AID 485317)). Conditions: purified ALR, DTT oxidation, hits give high values, concentration not given here.
Sequence of FAD-linked sulfhydryl oxidase ALR (Homo sapiens) (P55789 whole entry, looked up): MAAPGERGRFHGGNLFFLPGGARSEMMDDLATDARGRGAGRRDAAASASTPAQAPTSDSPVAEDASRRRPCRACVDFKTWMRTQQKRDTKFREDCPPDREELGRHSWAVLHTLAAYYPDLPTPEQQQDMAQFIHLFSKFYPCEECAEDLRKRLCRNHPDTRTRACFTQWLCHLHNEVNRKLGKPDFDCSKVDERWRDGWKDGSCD

inhibition, inactive:
COc1ccc(/C=C(\C#N)C(=O)OCC(=O)N(C)C2CCS(=O)(=O)C2)cc1 (centres undefined) 5.52%
O=C(COC(=O)c1cc(=O)[nH]c2ccccc12)NCc1cccc(Cl)c1 1.99%
c1ccc(-c2nnc(SCc3nc4ccccc4[nH]3)o2)cc1 -5.4%
CC(C)n1c(COc2ccccc2)nc2ccccc21 14.1%
COc1ccc(C(=O)NCC(=O)N/N=C/c2ccc([N+](=O)[O-])s2)cc1OC -29.5%
CCN1C(=O)[C@@H]2[C@@H](c3ccc(-c4cccc(Cl)c4)cc3)N3CCC[C@@]3(C(=O)OC)[C@@H]2C1=O -0.179%
O=C(COC(=O)COc1cc(Cl)c(Cl)cc1Cl)NC1CC1 -25.6%
Cc1ccccc1NC(=O)Nc1ccccc1N1CCCCC1 -4.73%
CC(OC(=O)CCCOc1ccccc1)C(=O)Nc1ccc(Cl)cn1 (centres undefined) -0.655%
Cc1ccc2nc(-c3ccncc3)cc(C(=O)Nc3ccncc3)c2c1 -3.42%
Cc1cnc(NC(=O)c2ccc(Cl)nc2)s1 -5.29%
CCOC(=O)c1ccccc1NC(=O)CSc1nc2ccccc2c(=O)[nH]1 -0.524%
CC1(C)CC(=O)C=C(Nc2ccccc2)C1 3.81%
Cc1ccccc1NC(=O)C(C)OC(=O)CCC(=O)N(CC(C)C)c1c(N)n(CC(C)C)c(=O)[nH]c1=O (centres undefined) -8.82%
O=C1CCc2cc(S(=O)(=O)Nc3ccc(C(F)(F)F)cc3)cc3c2N1CC3 -0.668%
Cc1nnsc1C(=O)N/N=C/c1ccccc1Cl -1.47%
CCCCNC(=O)CCn1c(=S)[nH]c2cc3c(cc2c1=O)OCO3 5.42%
COc1cc2c(cc1/C=C1/NC(=O)N(c3ccccc3)C1=O)OCO2 -7.41%
Cn1c(CCN2CCCC2)nc2cc(NS(=O)(=O)c3ccccc3)ccc21 -0.934%
O=C(CSC1=Nc2ccccc2C2=NC(c3ccccc3)C(=O)N12)NCC1CCCO1 (centres undefined) -17.3%
CCOC(=O)c1cc(C)nc(S(C)(=O)=O)c1C#N 15.5%
N/C(Cc1ccc([N+](=O)[O-])cc1)=N\OC(=O)COc1ccc2ccccc2c1 -17.6%
CCCCCC(=O)N1CCN(S(=O)(=O)c2ccc3c(c2)OCCCO3)CC1 1.7%
O=C(C[C@H]1C/C=C\C[C@@H](NC(=O)OCC2c3ccccc3-c3ccccc32)C(=O)O[C@@H](c2ccccc2)CNC1=O)N[C@H](CO)Cc1ccccc1 0.728%
COc1ccc(CNC(=O)Cc2ccc(-c3ccccc3)cc2)cc1OC -4.45%
CCCC(=O)OCC(=O)Nc1cc(Cl)ccc1[N+](=O)[O-] -5.98%
COc1ccc(OC)c(S(=O)(=O)Nc2c(C)nn(C)c2C)c1 -0.73%
NS(=O)(=O)c1ccc(CCNC(=O)COC(=O)COc2cccc(C(F)(F)F)c2)cc1 -3.46%
C=C(C)COc1ccc(-c2n[nH]c(C)c2-c2ccccc2OC)c(O)c1 -0.153%
Cc1ccccc1-n1c(C)cc(/C=C2\NC(=O)NC2=O)c1C -11.5%
Cc1ccc(NC(=O)c2cccc(S(=O)(=O)N3CCCc4ccccc43)c2)nc1 -1.14%
Cc1ccc(S(=O)(=O)N(C)C)cc1NC(=O)CN1c2cccc3cccc(c23)S1(=O)=O -16.6%
Cc1c(C(=O)NNC(=O)c2ccncc2)oc2ccccc12 2.8%
COc1cc(/C=N/NC(=O)c2ccc(N3CCCC3=O)cc2)ccc1O 28%
CC1CCN(C(=O)c2cccc(S(=O)(=O)N3CCCc4ccccc43)c2)CC1 -15.4%
Cc1ccc(C(=O)CSc2nnc(Cn3nnc4ccccc43)n2C)cc1 39.7%
Cc1ccc(NC(=O)N2CCC(c3nc4c(nnn4Cc4c(F)cccc4Cl)c(=O)[nH]3)CC2)cc1 -5.17%
CN1C(=O)[C@H]2[C@@H](/C=C/c3ccccc3)N3C(=O)CN(Cc4ccc(-c5ccccc5)cc4)C(=O)[C@@]3(C)[C@H]2C1=O 3.57%
CCOc1ccc(NC(=O)CN2CCN(CC(=O)Nc3ccc(OC)cc3)CC2)cc1 -10.2%
CC(=O)NCCn1c(SCC(=O)Nc2ccc(C)cc2)nc2ccccc2c1=O -3.53%
COc1ccc(Cl)cc1NC(=O)CN(C)C(=O)c1ccc2n[nH]nc2c1 2.11%
O=C(c1ccc(S(=O)(=O)NCc2ccco2)cc1)N1CCN(c2ccccc2)CC1 33.8%
CC(Oc1cccc(Cl)c1)C(=O)Nc1ccc(S(=O)(=O)Nc2ncccn2)cc1 (centres undefined) 7.5%
O=C(Nc1cccc(S(=O)(=O)N2CCCC2)c1)c1cncc(Br)c1 -0.493%
CCCOc1ccc(Cn2ccnc2)cc1[N+](=O)[O-] -2.35%
COc1cccc(NC(=S)NCc2ccccn2)c1 -3.74%
CCC(O)C1CCN(Cc2cn(-c3ccc(OC)cc3)nc2-c2cccc(F)c2)CC1 (centres undefined) -36.1%
CCOC(=O)COc1ccc([N+](=O)[O-])cc1 3.19%
CC1CN(C(=O)c2cc(COc3c(F)cccc3F)on2)CCN1C (centres undefined) -3.41%
Cc1cccc(NC(=S)N2CCC(c3nc4ccccc4s3)CC2)c1 -3.53%
Cc1ccc2nnn(Cc3cccc(C(C)(C)C)c3O)c2c1 14.7%
O=S(=O)(O)Oc1c[nH]c2ccccc12 -3.63%
COc1ccc(S(=O)(=O)Nc2ccc(O)c(Sc3nc4ccccc4s3)c2)cc1 17.5%
Cc1ccc(Cn2ccc(NC(=O)C3C4CCC(C4)C3C(=O)O)n2)cc1 (centres undefined) 1.86%
CSc1ccc(/C=C2\NC(=O)NC2=O)cc1 4.58%
CC1O[C@@H](OC2C(O)C(C)O[C@H](OC(=O)[C@]34CCC(C)(C)C[C@H]3C3=CCC5[C@@]6(C)CC(O)C(O[C@@H]7OC(CO)C(O)[C@@H](O)[C@@H]7O)[C@@](C)(C(=O)O)C6CC[C@@]5(C)[C@]3(CO)CC4)C2O[C@H]2OC(C)[C@@H](O[C@@H]3OCC(O[C@@H]4OC(CO)C(O)[C@H](O)C4O)[C@@H](O)[C@@H]3O)[C@H](O)C2O)C(O)C(O)C1O (some centres undefined) 22.9%
COc1ccccc1C(=O)NC(CCSC)C(=O)N1CCN(C/C=C/c2ccccc2)CC1 (centres undefined) -15.9%
COc1ccc(NC(=O)CN(C)C(=O)c2ccc(NC3CC3)c([N+](=O)[O-])c2)cc1 9.73%
COc1ccc(CNC(=O)COC(=O)c2sccc2C)cc1OC 2.29%
CCOC(=O)N1CCN(C(=O)c2cc3c(-c4ccc(Cl)cc4)nn(C)c3s2)CC1 72.2%
Cc1nc2nc(SCC(=O)c3ccccc3)[nH]c2cc1Br -4.01%
Cc1ccc(C)c(-n2c(SCC(=O)O)nc3sc4c(c3c2=O)CCCC4)c1 4.79%
C[C@H](NC(=O)c1ccccc1Cl)C(=O)OCC(=O)N1CCN(c2ccccc2)CC1 50.7%
COc1cc(C(=O)Nc2ncccc2C)ccc1OCC(=O)N1CCOCC1 -1.3%
COc1ccc(Cn2c(=S)[nH]c3cc(C(=O)NCCCN4CCOCC4)ccc3c2=O)cc1 7.86%
Cn1c(Nc2cccc(Cl)c2)nc2ccccc21 10.5%
Cc1ccc(Cc2nnc(SCC(=O)Nc3ccc(C)cc3C)[nH]c2=O)cc1 -13.1%
CCOc1ccccc1NC(=O)C1CCC(CNc2c(N3CCOCC3)c(=O)c2=O)CC1 (centres undefined) -8.1%
COc1ccccc1C(=O)Nc1ccc(Nc2ccccc2)cc1 -2.18%
CN(C)/C=C1/Nc2ccccc2C1=O 31.9%
O=C(Nc1cc(S(=O)(=O)Nc2ccc(Cl)cc2)ccc1O)c1ccc(F)cc1F -4.12%
Cc1ccc(OCC(=O)N2CCN(S(=O)(=O)c3ccc(Cl)s3)CC2)cc1C -2.26%
Nc1nc(-c2ccccc2)cc(-c2ccccc2)n1 -2.58%
CC(C)n1ncc2c(C(=O)NCc3ccccc3CN(C)C)cc(C3CC3)nc21 -20.5%
Cc1ccc(Nc2nnc(SC(C)C(=O)NC3CC3)s2)cc1 (centres undefined) 7.72%
Cc1ccccc1NC(=O)CSc1ccc2nnc(-c3ccccn3)n2n1 -1.94%

inhibition, active:
Cc1ccc(CSCC(N)C(=O)O)cc1 (centres undefined) 99.1%
COc1ccc(-c2ccc(CCC(=O)O)n2NC(=O)c2ccc(C(C)(C)C)cc2)cc1 98.4%
c1ccc2c(CSCc3nc4ccccc4[nH]3)cccc2c1 98.7%
Cn1c(-c2sc3cc(C(F)(F)F)cnc3c2-c2ccccc2)n[nH]c1=S 96.3%
Cn1c(CC2Sc3ccccc3NC2=O)nnc1SCC(=O)c1ccc(Cl)cc1 (centres undefined) 92.8%
COc1ccccc1C(c1nnnn1CC1CCCO1)N1CCN(c2ccccc2)CC1 (centres undefined) 90.9%
C=CCNC(=S)NNc1ncnc2sc3c(c12)CC(C)(C)OC3 98.8%
O=C(CSc1nc2[nH]c(=O)[nH]c(=O)c2s1)Nc1cccc(F)c1 98.7%
COc1cc(C(=S)NC2CCCCC2)ccc1O 98.5%
Cc1ccc(NCc2n[nH]c(=S)n2-c2ccccc2)cc1Cl 88.3%
Cc1nc2ccccc2nc1N/N=C/c1ccc(O)cc1O 95.7%
Nc1scc(-c2ccncc2)c1Cl 98.8%
COc1ccc(NC(=O)CSc2nncc(=O)n2N)cc1OC 87%
Cc1cccc(Nc2ccccc2C(=O)NCc2ccco2)c1C 98.6%
O=C(NNC(=S)Nc1ccc(Br)cc1Cl)c1ccco1 82.2%
Cc1ccc(C)c(Cn2nnc3c(=O)[nH]c(C(=O)Nc4ccc(F)cc4)nc32)c1 95.6%
Cc1cc(N=Nc2ccc3ccccc3c2)ccc1O 86%
CC(=O)C1=C(O)C(=O)N(c2ccc(Br)cc2)C1c1ccc([N+](=O)[O-])cc1 (centres undefined) 96.7%

Reference: PubChem BioAssay AID485317 (Broad Institute, 2010)
